Data as given in PubChem BioAssay AID2108 (National Center for Advancing Translational Sciences (NCATS), 2009).
Inconclusive results are not listed. Calls of active or inactive are those of the source. Calls follow the shape of the dose curve; as a rule, active = well fitted curve in the direction sought with a large enough effect; inconclusive = small, poorly fitted or top-dose-only effect, or effect the other way, or another doubt; inactive = no such curve, though single readings can be large or run the other way.

target: Alpha-galactosidase A (Homo sapiens) (UniProt P06280); test: Confirmation of Inhibitors of Human alpha-Galactosidase Using Spleen Homogenate; conditions: alpha-galactosidase enzyme activity; series mostly up to 56.2 µM; activity change: at the top concentration; also: 0% is about no effect
Sequence (P06280 32-429 limits assumed): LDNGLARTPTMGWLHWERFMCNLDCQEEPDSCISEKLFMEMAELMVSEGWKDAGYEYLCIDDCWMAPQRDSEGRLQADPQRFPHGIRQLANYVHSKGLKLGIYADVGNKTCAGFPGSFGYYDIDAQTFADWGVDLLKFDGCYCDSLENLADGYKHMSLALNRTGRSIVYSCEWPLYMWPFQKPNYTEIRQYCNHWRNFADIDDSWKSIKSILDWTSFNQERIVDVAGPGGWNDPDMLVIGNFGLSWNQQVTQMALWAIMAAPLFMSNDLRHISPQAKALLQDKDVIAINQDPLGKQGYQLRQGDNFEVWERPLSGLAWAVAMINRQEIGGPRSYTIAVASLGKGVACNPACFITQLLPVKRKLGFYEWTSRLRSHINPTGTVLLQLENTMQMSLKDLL
Summary of the method: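 Human spleen homogenate (1 ug) with 1 mM 4-methylumbelliferyl-alpha-D-galactopyranoside in citrate-phosphate pH 5.0, 0.01% Tween-20, 37C 40 min; compounds 0.5 nM–58 uM final. Stopped at pH 10, fluorescence Ex 365/Em 440; AC50 from Hill fits.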

Activity change, inactive:
Cc1sc(-c2cc3cc(Br)ccc3oc2=O)nc1-c1ccccc1 17.2%, N#CCCN1CCN(S(=O)(=O)c2ccc(S(=O)(=O)N3CCOCC3)cc2)CC1 6.75%, Cc1cccc(NC(=O)c2nc[nH]c2C(=O)N[C@@H](CCCCNC(=O)OC(C)(C)C)C(=O)OC(C)(C)C)c1 -3.5%, N#Cc1ccc(S(=O)(=O)N2CCOCC2)cc1 7.99%, CCN(CC)S(=O)(=O)c1ccc2c(c1)C(=NNc1ccccc1)c1cc(S(=O)(=O)N(CC)CC)ccc1-2 -3.74%, CC(=O)NNc1nc2ccccc2s1 -4.19%, Clc1ccc(Nc2ncnc3ccc(Br)cc23)cc1 -6.43% [at 23.6 µM], CC(=O)c1ccc(NC(=O)COc2ccccc2-c2nc(C)no2)cc1 -1.56%, CCC1c2ccc(C)n2CCN1C(=O)Nc1ccccc1C(=O)OC (stereo unspecified) -2.04%, O=S(=O)(c1ccc2nc(-c3ccco3)c(-c3ccco3)nc2c1)N1CCOCC1 4.72%, Clc1cc2c(cc1/C=C/c1ccc3ccccc3n1)OCO2 9.14%, O=C(Cc1ncc(C(F)(F)F)cc1Cl)NCCc1ccccc1 7.47% [at 23.6 µM], Cc1ccccc1Nc1c(-c2cccs2)nc2cccc(C)n12 -6.82%, OCC(CO)NC1C[C@](O)(CO)[C@@H](O)[C@H](O)[C@H]1O (stereo partly specified) 2.15% [at 287 µM], C=C(C)CC(NCc1ccco1)c1ccc(OC)cc1 (stereo unspecified) 3%, COc1cccc2cc(-c3nc(-c4ccccc4)c(C)s3)c(=O)oc12 6.7%, Cc1ccc(S(=O)(=O)N2CCN(C(=O)N(c3ccccc3)c3ccccc3)CC2)cc1 7.46%, COc1ccc(/C=C/c2nnc(NC(=O)COc3ccc(Cl)cc3)s2)cc1 5.82%, O=C(O)Cc1sc(-c2cc3ccccc3oc2=O)nc1-c1ccc(-c2ccccc2)cc1 -0.387%, O=C1NC[C@@H](Cc2cccc3ccccc23)N(CCc2cc(C(F)(F)F)cc(C(F)(F)F)c2)C1=O -5.01%, O=C(Nc1cc(S(=O)(=O)N2CCOCC2)ccc1N1CCCC1)c1cc(=O)[nH]c2ccccc12 -1.95% [at 23.6 µM], CCc1ccc(N=CC23c4ccccc4C(c4ccccc42)C2C(=O)N(c4ccc(OC)cc4)C(=O)C23)cc1 (stereo unspecified) 1.98% [at 23.6 µM], N#C/C(=C\c1cc(O)c(O)c(O)c1)C(N)=O 5.7% [at 23.6 µM], N#Cc1c(-c2ccccc2)nc(SCc2nc(N)nc(N3CCCCC3)n2)[nH]c1=O 6.63%, c1ccc(-n2c(-c3cccs3)nc3nc4ccccc4nc32)cc1 9.43%, COc1cc(CN2CCC(CO)(Cc3cccc(C(F)(F)F)c3)CC2)ccc1F -4.41%, COc1cc(/C=N/Nc2ccc(Cl)c(C(=O)O)c2)ccc1OC(=O)c1ccccc1F -5.95%, O=C(CCc1cccc(S(=O)(=O)N2CCOCC2)c1)NN=C1c2ccccc2-c2ccccc21 -3.69%, Nc1ccccc1N=Cc1ccc(-c2cccc(Cl)c2)o1 8.41%, Cc1cccc(S(=O)(=O)c2c(N)n(-c3ccccc3)c3nc4ccccc4nc23)c1 18.9% [at 23.6 µM], O=C(c1ccccc1)N1CCN(S(=O)(=O)c2ccccc2)CC1 12%, Cc1ccccc1NC(=O)CC1c2ccccc2CC(C)(C)N1C (stereo unspecified) -2.65%, CCOC(=O)C(CC)Sc1ncnc2c1c(-c1ccccc1)cn2-c1ccc(OC)cc1 (stereo unspecified) -3.87%, Cc1ccc(/C=N\Nc2nc3ccc(Cl)cc3[nH]2)o1 -0.392%

outcome, inactive:
Oc1ccc(NCc2ccccc2OCc2ccccc2)cc1, COc1ccc(/C=C/c2nnc(NC(=O)CSc3ccc(Cl)cc3)s2)cc1
